Screening data: PubChem BioAssay, National Center for Advancing Translational Sciences (NCATS)
This is a sample that favours compounds with a hit; in the whole collection about 17% have one here.
TDP1 cell noCPT: qHTS for Inhibitors of human tyrosyl-DNA phosphodiesterase 1 (TDP1): qHTS in cells in absence of CPT | DT40 Tdp1-/- hTDP1 cells, no CPT, ATP luminescence, 48 h | Potency, µM (top dose mostly 46.2 µM), usual class: inhibitors | 420,000 compounds, 15% hits | AID 686978, 2013; further: nearly all actives have a fitted effect of over 55% in size
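Growth of hTDP1-complemented DT40 Tdp1-knockout cells is measured by ATP luminescence after at least 48 hr compound exposure at 37 °C, with DMSO substituting for the 20 nM CPT used in the parallel screen.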
TGFb SMAD3 inh: TGF-b pathway inhibition. 410,000 compounds, 1.2% hits. Potency, µM (titrated, usually from 46.1 µM), most hits filed as inhibitors. HepG2 CAGA-GFP TGF-b/SMAD3 reporter, GFP fluorescence, 18 h; TGF-beta stimulated, 500 pg/mL final; further: nearly all actives have a fitted effect of over 65% in size
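Using HEPG2 CAGA-GFP reporter cells at 1000 cells/well, we pinned test compounds, stimulated with recombinant TGF-beta (500 pg/mL final) and measured total well GFP after 18 h.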
HepG2 tox: counter-screen for TGF-b inhibitors: cytotoxicity in HepG2 cells; HepG2 CAGA-GFP viability, ATP luminescence, 18 h; Potency, µM (series often up to 46.1 µM), usual class: cytotoxic; 410,000 compounds, 0.76% hits; AID 588856
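HepG2 CAGA-GFP cells (1000/well, DMEM with 1% FBS) received compound, then TGF-beta at 500 pg/mL final, and were incubated 18 hours at 37 degrees C. Viability was read by CellTiter-Glo luminescence. Media-only wells were set as complete cell-killing and DMSO as no toxicity.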
ATXN viability: reduces viability in counter-screen for ATXN expression inhibitors; S2 cells (HEK-293 line with an ATXN2-luciferase reporter) viability, CellTiter-Fluor protease fluorescence, 24 h; Potency, µM (highest dose often 56.7 µM), actives largely listed as cytotoxic; 400,000 compounds, 0.49% hits; further: nearly all actives have a fitted effect of over 40% in size
DT40 TDP1 CPT: growth inhibition of DT40 Tdp1-/-;hTDP1 cells with camptothecin (screen for TDP1 inhibitors) | chicken DT40 Tdp1-/-;hTDP1 cells + 20 nM CPT, ATP luminescence, 48 h | Potency, µM (titrated, usually from 46.2 µM), actives largely listed as inhibitors | 420,000 compounds, 12% hits | AID 686979; further: nearly all actives have a fitted effect of over 55% in size
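Chicken DT40 Tdp1-/- cells complemented with human TDP1, 400 cells/well, exposed to compounds plus 20 nM camptothecin for at least 48 h at 37 C; viability read as ATP content by CellTiter-Glo luminescence.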
ATXN2 expr inh: reduces ATXN2 reporter expression in HEK-293 cells. Potency, µM (titrated, usually from 57 µM), usual class: inhibitors. 360,000 compounds, 0.72% hits. HEK-293 ATXN2-luciferase reporter, luminescence, 24 h; further: nearly all actives have a fitted effect of over 55% in size
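ATXN2-luciferase reporter cells (luciferase flanked by upstream and downstream ATXN2 gene portions) were treated 24 h at 37 °C with compounds at up to 57 uM. SteadyGlo luminescence gave expression; GF-AFC fluorescence gave viability.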
Hits are given with their value; – = inactive; ? = inconclusive; · = no result given; ! = not confirmed by another sample; [ ] = remark or other dose. The call rests on the fitted dose curve; in most records, active means well fitted curve in the direction sought with a large enough effect; inconclusive means small, poorly fitted or top-dose-only effect, or another doubt; inactive means no such curve, though single readings can be large; an effect the other way counts as inactive or inconclusive.

SMILES | TDP1 cell noCPT | TGFb SMAD3 inh | HepG2 tox | ATXN viability | DT40 TDP1 CPT | ATXN2 expr inh
CCCCC1CN(CCNC(=O)c2ccccn2)Cc2ccccc2O1 (centres undefined) | – | · | · | – | –[9.04 µM] | ·
COc1ccccc1C1Nc2ccccc2NC2=C1C(=O)CC(C)(C)C2 (centres undefined) | – | – | – | – | – | –
CCOC(=O)c1cccc(NC(=O)CCc2c(C)nn(-c3ccc(N4CCCC4)nn3)c2C)c1 | 21µM | ? | – | · | ? | ·
Cc1nc(NCCc2ccccc2)c2oc3ccccc3c2n1 | 9.2µM | – | – | ? | 8.2µM | –
O=C(COC(=O)c1cccc(C(=O)OCC(=O)c2ccc(Br)cc2)n1)c1ccc(Br)cc1 | ? | – | – | – | 16µM | –
COc1cc(NC(=S)NCCCN2CCOCC2)cc(OC)c1 | – | – | – | – | – | –
COc1ccc(S(=O)(=O)NCCc2sc(-c3cccc(F)c3)nc2C)cc1 | 20.6µM | ? | – | – | 16.4µM | –
CN(CC(=O)Nc1ccc(OC(F)(F)F)cc1)C(=O)/C=C/c1ccco1 | 23.1µM | – | – | ? | ? | ·
COc1cccc(N2CCN(C(=O)c3cccc(NC(=O)C4=C(C)OCCS4)c3)CC2)c1 | ? | – | – | ? | ? | ·
COc1ccc(/C=N\Nc2ncc(F)c(N3CCOCC3)n2)cc1OC | ? | – | – | – | – | –
Cc1ccc(C2=CC(c3ccc(N(C)C)cc3)n3nnnc3N2)cc1 (centres undefined) | 21µM | – | – | · | 18µM | –
COc1cccc(/C=C/c2ccc3ccccc3[n+]2C)c1OC | ? | – | – | · | ? | ·
COc1ccc(Br)cc1C1N2CC3(C)CN1CC(C)(C2)C3=O (centres undefined) | – | – | – | – | – | –
Cc1ccc(NC(=O)C2CCCN(S(=O)(=O)c3c(C)noc3C)C2)nc1 (centres undefined) | – | – | – | – | – | –
COc1ccc(CCNC(=O)C(=O)NCC(c2cccs2)S(=O)(=O)c2ccc(C)cc2)cc1 (centres undefined) | 9.2µM | – | – | – | ? | –
COC(=O)C1=C(C)NC(C)=C(C(=O)O[C@@H]2CCCN(Cc3ccccc3)C2)[C@@H]1c1cccc([N+](=O)[O-])c1 | 10.3µM | ? | – | ? | 18.4µM | ?
Cc1cccc(-n2ncc3c2CCCC3NC(=O)C2(C(N)=O)CC2)c1C (centres undefined) | ? | – | – | – | 10.3µM | –
Cc1cc(-c2ccnc(-n3ncc(C(=O)N4CCCCC4c4cccnc4)c3C3CC3)n2)c(C)s1 (centres undefined) | – | · | · | – | –[9.04 µM] | ·
COc1ccc(/C=C2\SC(=S)N(CCC(=O)N3CCCCC3)C2=O)cc1 | ? | – | – | – | ? | –
CCOc1ccc(N(C)C(=O)CS(=O)(=O)c2cccc3nsnc23)cc1 | ? | – | – | – | – | –
COC(=O)c1c(NC(=O)Cc2cccs2)sc(C)c1C | – | – | – | – | – | –
CCCCOC(=O)CCCCCCCCC(=O)OCCCC | · | · | · | – | · | –
CC[n+]1c(/C=C/C=C/N(C(C)=O)c2ccccc2)sc2cc(OC)ccc21 | 2.6µM | – | – | 32µM | 3.3µM | 20µM
O=C(CSc1nc2c([nH]c3ccccc32)c(=O)n1-c1ccccc1)Nc1cccc(C(F)(F)F)c1 | 23µM | – | – | · | 15µM | ·
COC1=CC(=NCl)C=CC1=NCl | 16µM | – | – | – | 21µM | –
CC(=O)NO | 1.68µM! | – | – | – | ? | –
CC(C)NC(=O)C1(C)CCCN1C(=O)c1ccc2c(c1)C(C)(C)CCC2(C)C (centres undefined) | 3.66µM | – | – | – | 4.61µM | –
CN(C)CC/C=C1\c2cc(F)ccc2CSc2ccccc21 | ? | – | – | ? | ? | –
